Data on seven sequences can be found in PMC7862700, “An all-to-all approach to the identification of sequence-specific readers for epigenetic DNA modifications on cytosine”.

What all share (test): DAPPL (digital affinity profiling via proximity ligation, sequencing); 10 mM Tris-HCl pH 7.5, 50 mM NaCl, 1 mM DTT, 4% glycerol, room temperature, 30 min; GST-TFs on glutathione beads, 16-mer random dsDNA library, 0.1% formaldehyde crosslink after washing; high values mean tight binding
Details in all cases: protein: recombinant; tags: N-terminal GST; dsDNA, one strand shown

One assay concerns the target T1, ERF (Homo sapiens, UniProt P50548 1-548).
T1 sequence: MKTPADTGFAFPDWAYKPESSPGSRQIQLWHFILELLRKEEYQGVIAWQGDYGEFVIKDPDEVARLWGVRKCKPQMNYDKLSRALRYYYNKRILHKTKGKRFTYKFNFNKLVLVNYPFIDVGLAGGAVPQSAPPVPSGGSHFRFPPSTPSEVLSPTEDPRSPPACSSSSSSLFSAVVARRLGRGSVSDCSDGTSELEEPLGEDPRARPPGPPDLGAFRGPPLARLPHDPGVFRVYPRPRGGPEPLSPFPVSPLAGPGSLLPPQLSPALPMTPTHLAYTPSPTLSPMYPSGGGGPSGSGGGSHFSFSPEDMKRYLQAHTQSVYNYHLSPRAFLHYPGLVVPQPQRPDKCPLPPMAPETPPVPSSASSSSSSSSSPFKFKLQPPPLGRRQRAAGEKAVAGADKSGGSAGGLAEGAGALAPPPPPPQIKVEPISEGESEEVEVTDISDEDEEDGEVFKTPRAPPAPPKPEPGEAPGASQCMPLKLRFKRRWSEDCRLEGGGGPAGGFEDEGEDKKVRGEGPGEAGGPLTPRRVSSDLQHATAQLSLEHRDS
The essentials:
(§1)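 Sequencing on an Illumina NextSeq500 followed washing, crosslinking with 0.1% formaldehyde, proximity ligation (BsaI/T4 ligase, 1 h, 37 °C) and PCR amplification of pools that had been incubated for 30 min at room temperature with 200 nmole of a random double-stranded 16-mer DNA library in Tris/NaCl/DTT/glycerol buffer. Each pool held DNA-barcoded human transcription factors, expressed in yeast as GST fusions and captured on glutathione beads, plus a tag-only sample. Binding signal is a hexamer's read frequency for a factor divided by its frequency in the tag-only sample.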

In a further assay the target is T2, ETV3L (Homo sapiens, UniProt Q6ZN32 1-361).
T2 sequence: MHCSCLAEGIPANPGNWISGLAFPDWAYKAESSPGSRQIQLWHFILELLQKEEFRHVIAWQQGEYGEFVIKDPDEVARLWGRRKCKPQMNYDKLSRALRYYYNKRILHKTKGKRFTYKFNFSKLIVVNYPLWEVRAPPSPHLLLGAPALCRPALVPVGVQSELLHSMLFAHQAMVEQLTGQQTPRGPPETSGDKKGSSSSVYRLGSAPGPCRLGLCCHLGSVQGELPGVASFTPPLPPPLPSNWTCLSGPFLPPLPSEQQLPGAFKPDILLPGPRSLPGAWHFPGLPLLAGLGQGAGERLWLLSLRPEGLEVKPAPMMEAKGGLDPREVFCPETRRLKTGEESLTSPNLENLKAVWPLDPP
The essentials: as §1

For the next assay, the target named is T3, ETS2 (Homo sapiens, UniProt P15036 1-469).
T3 sequence: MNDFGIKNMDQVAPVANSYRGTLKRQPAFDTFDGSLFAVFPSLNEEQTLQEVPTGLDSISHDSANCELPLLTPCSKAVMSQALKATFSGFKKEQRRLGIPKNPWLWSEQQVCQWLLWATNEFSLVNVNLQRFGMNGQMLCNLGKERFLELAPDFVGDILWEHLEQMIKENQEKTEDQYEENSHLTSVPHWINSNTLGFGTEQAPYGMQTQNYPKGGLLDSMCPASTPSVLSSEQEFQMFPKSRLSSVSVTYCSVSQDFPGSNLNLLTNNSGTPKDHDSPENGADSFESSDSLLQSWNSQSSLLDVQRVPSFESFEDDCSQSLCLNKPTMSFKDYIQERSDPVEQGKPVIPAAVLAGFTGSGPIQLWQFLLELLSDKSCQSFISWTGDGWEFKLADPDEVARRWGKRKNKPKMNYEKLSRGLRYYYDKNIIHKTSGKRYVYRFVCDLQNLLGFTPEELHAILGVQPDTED
The essentials:
as §1

For another assay, the target named is T4, SPDEF (Homo sapiens, UniProt O95238 1-335).
T4 sequence: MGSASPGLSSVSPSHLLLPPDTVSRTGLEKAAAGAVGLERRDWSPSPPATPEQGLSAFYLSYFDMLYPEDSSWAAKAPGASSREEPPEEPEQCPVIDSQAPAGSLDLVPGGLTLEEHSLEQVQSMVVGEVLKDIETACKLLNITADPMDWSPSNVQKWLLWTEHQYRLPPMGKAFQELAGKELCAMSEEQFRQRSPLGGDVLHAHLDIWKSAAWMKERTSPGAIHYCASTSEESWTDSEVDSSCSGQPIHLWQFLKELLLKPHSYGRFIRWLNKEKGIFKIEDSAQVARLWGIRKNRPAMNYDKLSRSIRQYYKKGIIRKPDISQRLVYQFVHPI
The essentials:
as §1

For a further assay, the target named is T5, ETV7 (Homo sapiens, UniProt Q9Y603 1-341).
T5 sequence: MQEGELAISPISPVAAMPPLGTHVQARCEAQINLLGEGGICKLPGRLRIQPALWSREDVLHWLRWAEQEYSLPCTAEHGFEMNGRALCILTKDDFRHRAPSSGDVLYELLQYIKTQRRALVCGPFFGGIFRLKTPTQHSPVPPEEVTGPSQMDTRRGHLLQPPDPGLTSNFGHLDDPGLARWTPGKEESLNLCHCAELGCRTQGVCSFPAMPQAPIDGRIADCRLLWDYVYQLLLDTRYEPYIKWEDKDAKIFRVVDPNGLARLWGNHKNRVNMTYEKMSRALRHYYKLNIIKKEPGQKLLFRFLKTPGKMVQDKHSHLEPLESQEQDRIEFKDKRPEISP
The essentials: as §1

The next assay concerns the target T6, ELF5 (Homo sapiens, UniProt Q9UKW6-2 1-255).
T6 sequence: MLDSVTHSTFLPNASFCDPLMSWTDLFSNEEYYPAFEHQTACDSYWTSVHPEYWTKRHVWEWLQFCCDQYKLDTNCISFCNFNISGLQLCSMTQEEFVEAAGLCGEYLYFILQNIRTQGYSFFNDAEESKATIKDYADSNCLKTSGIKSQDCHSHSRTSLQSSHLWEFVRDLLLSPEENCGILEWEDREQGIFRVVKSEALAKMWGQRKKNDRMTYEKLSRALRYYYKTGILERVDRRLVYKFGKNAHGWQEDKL
The essentials: as §1

The target of another assay is T7, ETV3 (Homo sapiens, UniProt P41162-2 1-143).
T7 sequence: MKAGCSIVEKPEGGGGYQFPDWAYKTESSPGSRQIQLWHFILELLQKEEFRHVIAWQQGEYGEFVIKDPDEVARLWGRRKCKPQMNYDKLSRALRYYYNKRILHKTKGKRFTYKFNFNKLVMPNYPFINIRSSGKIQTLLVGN
The essentials: as §1

The next assay deals with ETV6 (Homo sapiens, UniProt P41212 1-452). The essentials:
as §1

ETV6, sequence (P41212 whole entry): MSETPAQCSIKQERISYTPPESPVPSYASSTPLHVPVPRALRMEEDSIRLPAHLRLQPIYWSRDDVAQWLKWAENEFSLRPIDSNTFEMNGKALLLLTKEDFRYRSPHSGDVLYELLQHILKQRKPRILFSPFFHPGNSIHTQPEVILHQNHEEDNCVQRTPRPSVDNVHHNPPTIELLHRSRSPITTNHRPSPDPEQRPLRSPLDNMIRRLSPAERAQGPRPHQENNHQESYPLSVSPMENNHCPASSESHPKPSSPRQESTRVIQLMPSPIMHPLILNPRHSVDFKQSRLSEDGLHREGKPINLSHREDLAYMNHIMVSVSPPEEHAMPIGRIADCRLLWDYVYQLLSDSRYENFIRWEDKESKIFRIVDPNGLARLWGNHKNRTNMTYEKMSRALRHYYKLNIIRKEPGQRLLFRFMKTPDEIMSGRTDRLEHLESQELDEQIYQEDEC

On to TAAACC, for which the binding signal is 1.28 fold enrichment (6-mer frequency, TF over GST control) in the assay with ERF; 1.26 fold enrichment (6-mer frequency, TF over GST control) in the assay with ETV3L; 1.22 fold enrichment (6-mer frequency, TF over GST control) with ETS2; 1.28 fold enrichment (6-mer frequency, TF over GST control) with SPDEF; 1.22 fold enrichment (6-mer frequency, TF over GST control) in the assay with ETV7; 1.21 fold enrichment (6-mer frequency, TF over GST control) with ELF5. Moreover, the binding signal in the assay with ETV3 was 1.26 fold enrichment (6-mer frequency, TF over GST control); with ETV6, 1.29 fold enrichment (6-mer frequency, TF over GST control).

For GTACAT, the binding signal is 1.36 fold enrichment (6-mer frequency, TF over GST control) with ERF; 1.32 fold enrichment (6-mer frequency, TF over GST control) in the assay with ETV3L; 1.36 fold enrichment (6-mer frequency, TF over GST control) in the assay with ETS2; 2.06 fold enrichment (6-mer frequency, TF over GST control) with SPDEF; 1.53 fold enrichment (6-mer frequency, TF over GST control) with ETV7; 1.3 fold enrichment (6-mer frequency, TF over GST control) in the assay with ELF5. Moreover, the binding signal was 1.34 fold enrichment (6-mer frequency, TF over GST control) with ETV3 and 1.4 fold enrichment (6-mer frequency, TF over GST control) in the assay with ETV6.

As for ACTCCC, the binding signal with ERF is 1.44 fold enrichment (6-mer frequency, TF over GST control); in the assay with ETV3L, 1.19 fold enrichment (6-mer frequency, TF over GST control); in the assay with ETS2, 1.27 fold enrichment (6-mer frequency, TF over GST control); with SPDEF it was 1.32 fold enrichment (6-mer frequency, TF over GST control); with ETV7, 1.31 fold enrichment (6-mer frequency, TF over GST control); in the assay with ELF5 it was 1.38 fold enrichment (6-mer frequency, TF over GST control). The binding signal with ETV3 is 1.47 fold enrichment (6-mer frequency, TF over GST control); with ETV6, 1.47 fold enrichment (6-mer frequency, TF over GST control).

In the case of GATTTG, the binding signal is 1.12 fold enrichment (6-mer frequency, TF over GST control) with ERF; 1.18 fold enrichment (6-mer frequency, TF over GST control) in the assay with ETV3L; 1.14 fold enrichment (6-mer frequency, TF over GST control) in the assay with ETS2; 1.19 fold enrichment (6-mer frequency, TF over GST control) with SPDEF; 1.15 fold enrichment (6-mer frequency, TF over GST control) in the assay with ETV7; 1.05 fold enrichment (6-mer frequency, TF over GST control) with ELF5. In addition, the binding signal was 1.1 fold enrichment (6-mer frequency, TF over GST control) with ETV3 and 1.09 fold enrichment (6-mer frequency, TF over GST control) with ETV6.

With TTGCGG, the binding signal in the assay with ERF is 1.25 fold enrichment (6-mer frequency, TF over GST control); in the assay with ETV3L, 1.3 fold enrichment (6-mer frequency, TF over GST control); with ETS2 it was 1.21 fold enrichment (6-mer frequency, TF over GST control); with SPDEF, 1.24 fold enrichment (6-mer frequency, TF over GST control); with ETV7, 1.29 fold enrichment (6-mer frequency, TF over GST control); with ELF5, 1.24 fold enrichment (6-mer frequency, TF over GST control). Moreover, the binding signal in the assay with ETV3 is 1.34 fold enrichment (6-mer frequency, TF over GST control); in the assay with ETV6, 1.41 fold enrichment (6-mer frequency, TF over GST control).

In the case of TGTTTA, the binding signal with ERF was 1.22 fold enrichment (6-mer frequency, TF over GST control); in the assay with ETV3L it was 1.2 fold enrichment (6-mer frequency, TF over GST control); in the assay with ETS2, 1.13 fold enrichment (6-mer frequency, TF over GST control); with SPDEF, 1.17 fold enrichment (6-mer frequency, TF over GST control); with ETV7, 1.3 fold enrichment (6-mer frequency, TF over GST control); with ELF5 it was 1.19 fold enrichment (6-mer frequency, TF over GST control). The binding signal in the assay with ETV3 was 1.12 fold enrichment (6-mer frequency, TF over GST control); with ETV6, 1.19 fold enrichment (6-mer frequency, TF over GST control).

Consider GGTCCC, for which the binding signal was 1.18 fold enrichment (6-mer frequency, TF over GST control) in the assay with ERF; 1.25 fold enrichment (6-mer frequency, TF over GST control) with ETV3L; 1.12 fold enrichment (6-mer frequency, TF over GST control) with ETS2; 1.29 fold enrichment (6-mer frequency, TF over GST control) in the assay with SPDEF; 1.15 fold enrichment (6-mer frequency, TF over GST control) with ETV7; 1.13 fold enrichment (6-mer frequency, TF over GST control) in the assay with ELF5. For the same sequence, the binding signal in the assay with ETV3 is 1.2 fold enrichment (6-mer frequency, TF over GST control); with ETV6 it was 1.09 fold enrichment (6-mer frequency, TF over GST control).
